The values that follow come from PubChem BioAssay AID449739 (Vanderbilt High Throughput Screening Facility, 2010).

Screen size: about 100,000 compounds; about 4,200 (4.2%) were called active. For the sample, actives were picked, then their nearest neighbours and some compounds at random. Unmarked numbers belong to inactive results.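 The calls were made as follows: active = single-dose well whose peak fluorescence ratio is a statistical outlier from its plate by either plate-standardised score or position-corrected B-score; inactive = the rest.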

Voltage-dependent T-type calcium channel subunit alpha-1H (Homo sapiens), sequence (O95180 whole entry, looked up): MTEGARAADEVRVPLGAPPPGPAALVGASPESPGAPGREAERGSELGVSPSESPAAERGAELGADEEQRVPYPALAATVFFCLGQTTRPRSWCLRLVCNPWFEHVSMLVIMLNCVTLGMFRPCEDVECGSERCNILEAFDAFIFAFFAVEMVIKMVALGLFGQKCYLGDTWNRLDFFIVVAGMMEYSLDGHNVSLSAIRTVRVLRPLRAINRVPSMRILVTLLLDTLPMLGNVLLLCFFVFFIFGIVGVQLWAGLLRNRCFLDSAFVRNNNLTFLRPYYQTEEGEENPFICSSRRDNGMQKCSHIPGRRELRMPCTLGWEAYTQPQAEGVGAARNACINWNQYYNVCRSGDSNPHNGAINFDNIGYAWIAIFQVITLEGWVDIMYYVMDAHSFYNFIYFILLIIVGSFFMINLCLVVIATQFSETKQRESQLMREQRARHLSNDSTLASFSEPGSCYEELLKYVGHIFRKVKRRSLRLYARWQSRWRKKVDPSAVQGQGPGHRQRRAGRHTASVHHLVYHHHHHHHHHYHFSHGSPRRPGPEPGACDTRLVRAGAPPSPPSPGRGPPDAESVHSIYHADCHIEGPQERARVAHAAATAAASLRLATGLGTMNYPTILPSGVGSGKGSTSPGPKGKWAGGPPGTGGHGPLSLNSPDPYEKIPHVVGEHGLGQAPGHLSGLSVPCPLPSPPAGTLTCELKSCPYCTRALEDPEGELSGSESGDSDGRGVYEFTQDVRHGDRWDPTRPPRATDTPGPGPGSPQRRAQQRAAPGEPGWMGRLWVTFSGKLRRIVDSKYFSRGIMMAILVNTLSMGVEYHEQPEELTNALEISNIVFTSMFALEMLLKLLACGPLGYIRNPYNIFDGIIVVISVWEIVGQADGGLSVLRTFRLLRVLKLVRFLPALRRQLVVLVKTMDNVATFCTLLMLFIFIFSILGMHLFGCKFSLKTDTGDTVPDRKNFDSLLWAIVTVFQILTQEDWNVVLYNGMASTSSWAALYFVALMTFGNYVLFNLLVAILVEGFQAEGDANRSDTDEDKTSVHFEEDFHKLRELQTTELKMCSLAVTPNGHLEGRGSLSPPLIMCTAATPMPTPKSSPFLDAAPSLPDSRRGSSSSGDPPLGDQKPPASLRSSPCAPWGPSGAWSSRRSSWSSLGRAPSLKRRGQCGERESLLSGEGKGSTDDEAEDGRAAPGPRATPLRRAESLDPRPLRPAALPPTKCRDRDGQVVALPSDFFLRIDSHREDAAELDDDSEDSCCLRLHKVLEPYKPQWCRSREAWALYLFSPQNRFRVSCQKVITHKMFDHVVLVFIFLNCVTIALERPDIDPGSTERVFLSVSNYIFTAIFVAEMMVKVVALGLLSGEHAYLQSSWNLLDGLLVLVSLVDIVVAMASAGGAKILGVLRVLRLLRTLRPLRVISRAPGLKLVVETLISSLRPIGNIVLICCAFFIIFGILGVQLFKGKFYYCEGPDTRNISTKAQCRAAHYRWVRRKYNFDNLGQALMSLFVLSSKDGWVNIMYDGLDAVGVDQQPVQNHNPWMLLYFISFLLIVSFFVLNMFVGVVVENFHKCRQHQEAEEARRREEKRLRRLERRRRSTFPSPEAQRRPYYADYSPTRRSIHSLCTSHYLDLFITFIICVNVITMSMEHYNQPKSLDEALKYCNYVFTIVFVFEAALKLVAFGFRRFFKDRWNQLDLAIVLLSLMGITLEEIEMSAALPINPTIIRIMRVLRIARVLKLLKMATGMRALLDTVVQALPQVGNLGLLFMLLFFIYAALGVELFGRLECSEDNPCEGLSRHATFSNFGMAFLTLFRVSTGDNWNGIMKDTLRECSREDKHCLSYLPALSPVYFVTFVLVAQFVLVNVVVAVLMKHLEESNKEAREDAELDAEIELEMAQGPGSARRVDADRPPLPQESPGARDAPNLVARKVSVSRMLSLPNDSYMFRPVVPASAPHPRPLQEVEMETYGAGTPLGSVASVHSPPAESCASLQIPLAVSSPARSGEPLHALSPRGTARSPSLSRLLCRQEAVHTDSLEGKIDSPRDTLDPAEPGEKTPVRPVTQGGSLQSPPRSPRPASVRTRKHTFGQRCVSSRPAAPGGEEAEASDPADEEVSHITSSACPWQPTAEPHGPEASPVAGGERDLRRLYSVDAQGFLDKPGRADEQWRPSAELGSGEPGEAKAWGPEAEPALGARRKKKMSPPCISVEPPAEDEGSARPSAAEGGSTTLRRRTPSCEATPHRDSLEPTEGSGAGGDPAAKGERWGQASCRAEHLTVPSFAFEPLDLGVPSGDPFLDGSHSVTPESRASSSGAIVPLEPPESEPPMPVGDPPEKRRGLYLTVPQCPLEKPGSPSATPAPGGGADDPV

This experiment has as its target Voltage-dependent T-type calcium channel subunit alpha-1H (Homo sapiens) (UniProt O95180). Briefly: Cav3.2 calcium influx blockers – cell-based, Fluo-4 calcium fluorescence, FDSS, MLSMR library, primary screen (AID 449739). The settings on record: Cav3.2-expressing cells, at 10 µM, stronger effect = lower value.
As to `COC(=O)c1cccc(NC(=O)CSc2nc(C)cc(=O)[nH]2)c1`, the B-score was 0.842.

`CC1=NN(C(=O)c2ccccc2Br)C(O)(c2cccnc2)C1` (centres undefined): the B-score was 0.377.

Regarding `CN1CCN(C(=O)C2=C[C@H](c3ccc4c(c3)OCO4)C[C@H](OCc3ccc(CO)cc3)O2)CC1`, the B-score was 0.346.

Consider `N/C(=N\OC(=O)Nc1ccc(Cl)c(Cl)c1)c1ncc(C(F)(F)F)cc1Cl`, for which the B-score was -0.00792.

On to `Cn1c(Cc2cccc3ccccc23)nnc1SCC(=O)N1CCN(c2cccc(Cl)c2)CC1`, for which the B-score is -6.61 (active).

Turning to `CCCCC1=CC2=CC(=O)C(C)(OC(=O)CC)C(=O)C2=CN1CCCOC(C)C` (centres undefined), the B-score is 0.761.

For the molecule `COC(=O)C(C)n1cnc2c(nnn2-c2cccc(Cl)c2)c1=O` (centres undefined), the B-score is -0.438.

In the case of `CCOc1ccc2[nH]c(=O)c(CN(Cc3nnnn3Cc3ccccc3)CC3CCCO3)cc2c1` (centres undefined), the B-score was -0.479.

Regarding `Cc1cnc(NC(=O)CSc2c(Cl)cccc2Cl)s1`, the B-score was -0.466.

In the case of `Cc1ccc(C(=O)N/C(=C/C=C/c2ccccc2)C(=O)NCc2ccco2)cc1`, the B-score is -4.77 (active).

Turning to `Nc1ccccc1SCc1cc([N+](=O)[O-])cc2c1OCOC2`, the B-score was -4.25 (active).

In the case of `Cc1nc(C)c(C(=O)N(c2ccc(C)c(C)c2)C(C(=O)NCc2ccco2)c2ccccc2)s1` (centres undefined), the B-score is -0.655.

`COC/C=C/C1=CC2=CC(=O)C(C)(OC(=O)CCC(=O)OC)C(=O)C2=CO1` (centres undefined): the B-score is -0.853.

Take `CCn1c(=O)cc(OCC(=O)NCCCN2CCN(c3cccc(Cl)c3)CC2)c2ccccc21`: the B-score is 0.375.

For `CCSc1nnc(-c2cc3c(s2)-c2ccccc2CC3)o1`, the B-score was 0.187.

With `Cc1ccnc(N2CCN(C(=O)CSc3nc4ccccc4nc3N3CCCCC3)CC2)c1`, the B-score was -7.43 (active).

For the molecule `COc1cccc(-c2nnc(SCCOc3ccc4c(C)cc(=O)oc4c3)o2)c1`, the B-score was 1.22.

Take `COC(=O)C(CC(=O)Nc1cc(C)ccc1C)Nc1ccccc1OC` (centres undefined): the B-score was -0.376.

In the case of `O=C(Nc1ccn(Cc2ccc(F)cc2)n1)c1ccncc1`, the B-score was 0.582.

For `O=C(CCCOc1ccccc1)NCc1ccco1`, the B-score is -0.629.

`CNC(C)C#Cc1ccc2sc3cc(OC)c(OC)cc3c(=O)c2c1` (centres undefined): the B-score is -1.08.

Consider `c1ccc(-n2nnnc2NC2CCCCCC2)cc1`, for which the B-score is 0.00228.

For the molecule `CCOC(=O)C1=C(CNC2CCCCC2)NC(=O)NC1c1cc(C)ccc1C` (centres undefined), the B-score was -3.93 (active).

Consider `COc1ccc(NC(=O)CC2COc3ccccc3O2)c(OC)c1` (centres undefined), for which the B-score is -0.874.

Regarding `CCOc1ccc(C2=CC(c3ccccc3)n3ncnc3N2)cc1` (centres undefined), the B-score is -0.0885.

On to `CCCC(=O)NC(Nc1ccccc1OC)C(Cl)(Cl)Cl` (centres undefined), for which the B-score was 0.143.

Consider `CC(C)C(=O)NC(=S)Nc1ccccc1F`, for which the B-score is -0.107.

Turning to `Cc1ccc(-n2c(C)cc(/C=C(\C#N)C(=O)NCC3CCCO3)c2C)cc1` (centres undefined), the B-score was -1.95.

In the case of `Cc1ccc(C)c(N(CC(=O)NCc2ccco2)C(=O)CCC(=O)Nc2ccccn2)c1`, the B-score was -2.66.

`O=C(CN1CCN(C(=O)c2ccco2)CC1)Nc1ccc(Cl)c(C(F)(F)F)c1`: the B-score is -6.28 (active).

Take `CCOC(=O)C1Nc2ccc(C(F)(F)F)cc2C2C=CCC12` (centres undefined): the B-score was -0.137.

As to `COC(=O)C(NC(=O)c1ccc(OC)cc1)(Nc1ncc(S(=O)(=O)c2ccc([N+](=O)[O-])cc2)s1)C(F)(F)F` (centres undefined), the B-score was -8.97 (active).

As for `NC(=O)CC[C@@H]1NC(=O)[C@@H]2CCCN2C(=O)c2cc([N+](=O)[O-])cc(F)c2NCCC[C@@H](C(N)=O)NC1=O`, the B-score is 0.224.

As for `C=CCOC(=O)C1=C[C@H](c2ccc(Br)cc2)C[C@H](OCCCCO)O1`, the B-score was -0.545.

As for `O=C(NCc1ccccc1)[C@H]1C[C@@H]1[C@H](NP(=O)(c1ccccc1)c1ccccc1)c1ccccc1`, the B-score is -4.19 (active).

As for `COC(C[C@@H]1O[C@@H]1C(=O)[C@@H](C)OCc1ccccc1)OC`, the B-score was 0.0102.

As for `CC1Cc2ccccc2N1CC(=O)Nc1ccc2c(c1)OC(F)(F)O2` (centres undefined), the B-score was -4.17 (active).

Take `COCCNC(=O)CN(C(=O)CCC(=O)Nc1cc(C)on1)c1ccc(C)cc1C`: the B-score is 0.162.

For `O=C(O)C1CC=C(Cl)CC1C(=O)NCc1ccccc1` (centres undefined), the B-score was 0.671.

As to `CC(C)(C)NC(=O)C(c1ccco1)N(Cc1ccc2c(c1)OCO2)C(=O)Cn1nnc2ccccc21` (centres undefined), the B-score is -1.57.

`O=Cc1c(N2CCN(c3cccc(Cl)c3)CC2)nc2ccccn2c1=O`: the B-score is -1.81.

Turning to `O=C(CSc1nc(C2CC2)nc2ccccc12)Nc1ccc2c(c1)OCCO2`, the B-score is 0.0431.

As for `Cc1ccc(S(=O)(=O)Oc2ccc(/C=N/NC(=O)c3c(Cl)cnn3C)cc2)cc1`, the B-score was 0.419.

For the molecule `COc1cccc(N(CC(=O)NC2CCCC2)C(=O)Cn2nnc(-c3ccc(C)cc3)n2)c1`, the B-score is -4.56 (active).

In the case of `COC(=O)c1ccccc1OCC(=O)N1CCN(c2ccc(Cl)cc2)CC1`, the B-score is -1.9.

`CCOc1ccc(NC(=O)CC2C(=O)N(c3ccccc3)C(=O)N2CCOC)cc1` (centres undefined): the B-score is 0.221.

Consider `COc1ccc(N2CCN(C(c3cc4ccc(C)cc4[nH]c3=O)c3nnnn3C3CCCC3)CC2)cc1` (centres undefined), for which the B-score was -2.59.

For `CNC(=O)CN1C(=O)c2ccccc2S1(=O)=O`, the B-score was 0.319.

Regarding `Cc1ccc(C(C(=O)NCc2ccco2)N(CC2CCCO2)C(=O)Cn2nnc3ccccc32)cc1` (centres undefined), the B-score is 0.195.

For `COC(C[C@H](O)CC(=O)COCc1ccccc1)OC`, the B-score is 0.759.

Take `Cc1ccc(-c2noc(CCC(N)=O)n2)cc1`: the B-score was 0.127.

Consider `COc1ccccc1NC(=O)CC(NCCN(C)C)C(=O)O` (centres undefined), for which the B-score is -0.277.

For the molecule `COC(=O)COc1cccc2c(=O)n(CC(=O)NCCc3ccc(OC)c(OC)c3)ccc12`, the B-score is 1.52.

As to `C#CCOCCOCCOCCNc1nc(N2CCN(C(=O)[C@H](CCC(=O)O)n3cc(C(N)CO)nn3)CC2)nc(N2CCN(C(=O)[C@H](CCCCN)n3cc(C(N)CC(C)C)nn3)CC2)n1` (some centres undefined), the B-score was -1.41.

For `O=C(NCc1ccco1)c1ccc(CS(=O)(=O)Cc2ccc(F)cc2)o1`, the B-score was 1.27.

Turning to `C=CCn1c(Cn2nnc3ccccc32)nnc1SCC(=O)N/N=C/c1cc(Br)cc(OC)c1O`, the B-score is 0.722.

As to `Cc1ccc(-c2csc(NC(=O)c3cccs3)n2)cc1`, the B-score was -1.5.

Consider `O=S(=O)(NCc1cccnc1)c1ccc(Cl)nc1`, for which the B-score was 0.0815.

Consider `CC(C)CC(=O)N/C(N)=N/c1nc2ccccc2s1`, for which the B-score was -4.05 (active).

With `Fc1ccc(CSc2nnc(-c3cc4c(s3)-c3ccccc3CC4)o2)cc1`, the B-score was -3.39 (active).

`C#CCNC(=O)[C@H](Cc1ccc(C(=O)c2ccccc2)cc1)NC(=O)OC(C)(C)C`: the B-score was 0.229.

Take `CC(C)C(NS(=O)(=O)c1cccs1)C(=O)Nc1nc(C(C)(C)C)cs1` (centres undefined): the B-score is -3.54.

As to `COc1ccc(-c2[nH]nc(-c3ccccc3)c2-c2nc3ccccc3[nH]2)cc1`, the B-score is -6.24 (active).

Turning to `Fc1ccc(-c2nnc(CSc3nnc(-c4ccc5c(c4)OCO5)o3)o2)cc1`, the B-score was -0.34.

`COc1cccc(-c2cc(C(=O)N/N=C/c3ccc(OC)c(COC(C)=O)c3)c3ccccc3n2)c1`: the B-score was -0.321.

For the molecule `CCOc1cc(/C=C2/N=C(c3ccc(C(C)(C)C)cc3)OC2=O)cc(Cl)c1OS(C)(=O)=O`, the B-score is -1.04.

As for `CN1/C(=c2/s/c(=C3/C(=O)N(c4ccccc4)NC3=Nc3ccccc3)n(C)c2=O)C(C)(C)c2ccccc21`, the B-score is -2.19.

As for `COc1ccc2c(c1)CCNC2Cc1ccc(OC)c(O)c1` (centres undefined), the B-score was 0.0462.

Turning to `Cc1ccc(NC(=O)c2nc[nH]c2C(=O)N[C@@H](CCCCNC(=O)OC(C)(C)C)C(=O)OC(C)(C)C)cc1`, the B-score is -0.574.

In the case of `O=C(CN1CCN(S(=O)(=O)c2ccc(F)cc2)CC1)Nc1ccccc1F`, the B-score was 0.623.

`CCC(=O)Nc1ccc(C(=O)Nc2cc(C)on2)cc1`: the B-score is 0.744.

On to `CCN(CC)S(=O)(=O)c1cccc(C(=O)Nc2ccccc2)c1`, for which the B-score was 0.194.

`Cc1nnc(SCC(=O)N2CCN(c3ccccc3)CC2)n1-c1ccccc1`: the B-score was 0.663.

Turning to `CCCCOC(=O)Cn1c(=O)n(CC(=O)OCCCC)c2cc(C)ccc21`, the B-score is -8.75 (active).

`Cc1onc(-c2ccccc2Cl)c1C(=O)NCCn1ccc2ccccc21`: the B-score was -3.91 (active).

`O=C(Nc1ccc(Oc2ccccc2)cc1)c1ccco1`: the B-score is -0.246.

As for `COC(=O)c1ccc(NC(=O)Nc2ccc(C)cc2)cc1`, the B-score was 0.0358.

For `C=C1CCN([C@H](C(=O)NCc2cc(OC)c(OC)c(OC)c2)C(C)C)S(=O)(=O)c2ccccc21`, the B-score is 1.03.

Take `O=C(NCc1ccccc1)C1=C[C@H](C2CC2)C[C@H](OCc2ccc(CO)cc2)O1`: the B-score was -0.049.

On to `CCOC(=O)N1CCN(C(=O)CN(c2ccc(C)c(C)c2)S(=O)(=O)c2ccccc2)CC1`, for which the B-score is -1.16.

Take `Cc1ccccc1NC(=O)Cc1nnc(SCC(=O)N2CCN(c3ccccc3)CC2)n1C`: the B-score is 0.445.

For the molecule `C/C=C(\C)C(=O)N1CC2(CC(c3cccc(NC(=O)CCCCC)c3)=NO2)C[C@@H]1C(N)=O` (some centres undefined), the B-score was -0.0964.

On to `O=C(CCCn1c(=O)[nH]c2cc(Cl)ccc2c1=O)NCCN1CCN(c2ccccc2)CC1`, for which the B-score was 0.27.

For `CCO[C@H]1OC(C(=O)Nc2ccccc2)=C[C@@H](C2CC2)[C@@H]1CCCO`, the B-score is 0.964.

As to `O=C(CN1CCN(S(=O)(=O)c2ccc3ccccc3c2)CC1)NC(=O)NC1CCCCC1`, the B-score was -8.92 (active).

`CCOC(=O)c1ccc(NC(=O)c2nc[nH]c2C(=O)N[C@@H](CCCCNC(=O)OC(C)(C)C)C(=O)OC(C)(C)C)cc1`: the B-score is -0.307.

Take `Cn1c(=O)c2c(ncn2CC(=O)N2CCN(c3ccccc3)CC2)n(C)c1=O`: the B-score was 0.538.

In the case of `COc1ccc(CCNC(=O)C2CCCN(Cc3nc(-c4cccc(Cl)c4)oc3C)C2)cc1OC` (centres undefined), the B-score was -3.48 (active).

With `O=C(Cn1c(=O)sc2ccccc21)Nc1ccc2c(c1)OCCO2`, the B-score is 0.666.
